Data published in paper PMC7862700, “An all-to-all approach to the identification of sequence-specific readers for epigenetic DNA modifications on cytosine”.

Columns and labels:
Assay in all cases: DAPPL (digital affinity profiling via proximity ligation, sequencing); 10 mM Tris-HCl pH 7.5, 50 mM NaCl, 1 mM DTT, 4% glycerol, room temperature, 30 min; GST-TFs on glutathione beads, 16-mer random dsDNA library, 0.1% formaldehyde crosslink after washing; high values mean tight binding
[1] = target: T1, FEV (Homo sapiens, UniProt Q99581 1-238); details: protein: recombinant; tags: N-terminal GST; dsDNA, one strand shown
T1 sequence: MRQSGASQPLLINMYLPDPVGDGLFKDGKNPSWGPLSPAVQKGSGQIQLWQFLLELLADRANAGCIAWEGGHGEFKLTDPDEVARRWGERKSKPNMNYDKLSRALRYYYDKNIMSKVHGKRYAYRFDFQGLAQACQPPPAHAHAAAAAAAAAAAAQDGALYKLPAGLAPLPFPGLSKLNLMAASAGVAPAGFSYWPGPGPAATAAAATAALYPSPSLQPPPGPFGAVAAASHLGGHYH
In short: (§1)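 Binding signal is each hexamer's read frequency for a factor divided by its frequency in the tag-only sample. The factors were GST-fused human transcription factors from yeast, captured on glutathione beads, DNA-barcoded and pooled with that sample. Pools were incubated with 200 nmole of a random double-stranded 16-mer DNA library in Tris/NaCl/DTT/glycerol buffer at room temperature for 30 min, then washed, crosslinked with 0.1% formaldehyde, proximity-ligated with BsaI/T4 ligase (1 h, 37 °C), PCR-amplified and sequenced on an Illumina NextSeq500.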

[2] = target: ETV5 (Homo sapiens, UniProt P41161 1-510); details: protein: recombinant; tags: N-terminal GST; dsDNA, one strand shown
In short: as §1

[3] = target: HSF1 (Homo sapiens, UniProt Q00613 1-529); details: protein: recombinant; tags: N-terminal GST; chain copies: 3; dsDNA, one strand shown
In short: as §1

[4] = target: T2, SPIC (Homo sapiens, UniProt Q8N5J4 1-248); details: protein: recombinant; tags: N-terminal GST; dsDNA, one strand shown
T2 sequence: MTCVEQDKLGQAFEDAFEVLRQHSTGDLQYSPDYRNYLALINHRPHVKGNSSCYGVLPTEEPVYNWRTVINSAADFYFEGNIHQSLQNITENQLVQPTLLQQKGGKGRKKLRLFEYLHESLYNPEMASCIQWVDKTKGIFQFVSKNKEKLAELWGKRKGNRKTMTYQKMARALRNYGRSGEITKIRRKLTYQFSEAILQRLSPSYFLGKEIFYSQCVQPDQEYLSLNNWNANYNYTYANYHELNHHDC
In short: as §1

[5] = target: ELF4 (Homo sapiens, UniProt Q99607 1-663); details: protein: recombinant; tags: N-terminal GST; dsDNA, one strand shown
In short: as §1

[6] = target: T3, ELK4 (Homo sapiens, UniProt P28324-2 1-405); details: protein: recombinant; tags: N-terminal GST; dsDNA, one strand shown
T3 sequence: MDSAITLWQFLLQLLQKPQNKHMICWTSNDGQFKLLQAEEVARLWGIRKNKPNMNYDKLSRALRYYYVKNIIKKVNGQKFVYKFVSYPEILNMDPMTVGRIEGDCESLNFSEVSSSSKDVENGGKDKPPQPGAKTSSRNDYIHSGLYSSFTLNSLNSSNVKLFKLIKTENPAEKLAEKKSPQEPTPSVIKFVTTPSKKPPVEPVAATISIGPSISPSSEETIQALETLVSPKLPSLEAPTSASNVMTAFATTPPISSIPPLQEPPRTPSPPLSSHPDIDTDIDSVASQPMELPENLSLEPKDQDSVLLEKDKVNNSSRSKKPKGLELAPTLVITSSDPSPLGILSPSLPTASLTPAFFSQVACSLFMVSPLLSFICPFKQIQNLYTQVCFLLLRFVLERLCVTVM
In short: as §1

[7] = target: T4, ETV2 (Homo sapiens, UniProt O00321 1-342); details: protein: recombinant; tags: N-terminal GST; dsDNA, one strand shown
T4 sequence: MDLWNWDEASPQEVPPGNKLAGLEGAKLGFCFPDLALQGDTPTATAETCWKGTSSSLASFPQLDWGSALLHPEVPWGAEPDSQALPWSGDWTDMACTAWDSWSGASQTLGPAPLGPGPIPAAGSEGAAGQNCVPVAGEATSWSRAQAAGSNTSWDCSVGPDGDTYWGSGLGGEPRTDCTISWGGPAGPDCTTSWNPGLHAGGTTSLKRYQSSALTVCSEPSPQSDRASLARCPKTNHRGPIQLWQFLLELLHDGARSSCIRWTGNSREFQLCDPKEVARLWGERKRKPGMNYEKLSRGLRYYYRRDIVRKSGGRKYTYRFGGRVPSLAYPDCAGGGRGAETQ
In short: as §1

[8] = target: T5, ELF3 (Homo sapiens, UniProt P78545 1-371); details: protein: recombinant; tags: N-terminal GST; dsDNA, one strand shown
T5 sequence: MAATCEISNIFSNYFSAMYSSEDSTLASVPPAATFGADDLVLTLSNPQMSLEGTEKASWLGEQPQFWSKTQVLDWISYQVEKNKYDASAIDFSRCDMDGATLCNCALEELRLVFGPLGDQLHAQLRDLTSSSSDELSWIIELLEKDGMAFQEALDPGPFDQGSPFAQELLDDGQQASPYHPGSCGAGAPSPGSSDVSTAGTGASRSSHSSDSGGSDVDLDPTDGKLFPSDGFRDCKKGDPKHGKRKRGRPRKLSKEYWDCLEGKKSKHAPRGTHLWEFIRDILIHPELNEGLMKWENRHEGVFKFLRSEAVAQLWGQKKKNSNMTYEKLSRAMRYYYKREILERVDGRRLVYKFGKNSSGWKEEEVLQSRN
In short: as §1

[9] = target: CRX (Homo sapiens, UniProt O43186 1-299); details: protein: recombinant; tags: N-terminal GST; dsDNA, one strand shown
In short: as §1

[10] = target: ETV1 (Homo sapiens, UniProt P50549 1-477); details: protein: recombinant; tags: N-terminal GST; dsDNA, one strand shown
In short: as §1

[11] = target: T6, ERF (Homo sapiens, UniProt P50548 1-548); details: protein: recombinant; tags: N-terminal GST; dsDNA, one strand shown
T6 sequence: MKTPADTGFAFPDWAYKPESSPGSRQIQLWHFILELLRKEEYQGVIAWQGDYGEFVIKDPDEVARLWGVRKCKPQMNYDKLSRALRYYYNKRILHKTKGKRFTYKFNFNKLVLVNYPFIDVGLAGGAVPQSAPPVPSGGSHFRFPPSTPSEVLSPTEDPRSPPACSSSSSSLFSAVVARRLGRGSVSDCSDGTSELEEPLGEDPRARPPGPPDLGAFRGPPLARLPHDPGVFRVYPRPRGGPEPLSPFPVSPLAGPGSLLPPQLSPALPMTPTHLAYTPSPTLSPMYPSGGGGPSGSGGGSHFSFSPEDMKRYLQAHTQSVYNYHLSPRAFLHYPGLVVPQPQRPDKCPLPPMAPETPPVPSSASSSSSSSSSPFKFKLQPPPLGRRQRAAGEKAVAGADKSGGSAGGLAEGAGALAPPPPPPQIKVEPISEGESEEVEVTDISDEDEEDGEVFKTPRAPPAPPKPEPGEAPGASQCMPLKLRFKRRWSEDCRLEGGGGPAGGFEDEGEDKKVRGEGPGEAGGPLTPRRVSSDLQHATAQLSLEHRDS
In short: as §1

[12] = target: T7, ETV3L (Homo sapiens, UniProt Q6ZN32 1-361); details: protein: recombinant; tags: N-terminal GST; dsDNA, one strand shown
T7 sequence: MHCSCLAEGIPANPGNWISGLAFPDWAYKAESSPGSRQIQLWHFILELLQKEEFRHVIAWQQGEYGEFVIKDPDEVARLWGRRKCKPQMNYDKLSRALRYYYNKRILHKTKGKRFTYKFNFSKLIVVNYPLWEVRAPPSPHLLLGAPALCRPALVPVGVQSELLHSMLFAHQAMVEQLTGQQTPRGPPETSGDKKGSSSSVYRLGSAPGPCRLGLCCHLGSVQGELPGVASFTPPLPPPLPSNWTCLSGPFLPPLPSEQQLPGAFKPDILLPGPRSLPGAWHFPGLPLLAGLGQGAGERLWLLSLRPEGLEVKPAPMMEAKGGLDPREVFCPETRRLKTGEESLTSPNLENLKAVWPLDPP
In short: as §1

[13] = target: T8, ETS2 (Homo sapiens, UniProt P15036 1-469); details: protein: recombinant; tags: N-terminal GST; dsDNA, one strand shown
T8 sequence: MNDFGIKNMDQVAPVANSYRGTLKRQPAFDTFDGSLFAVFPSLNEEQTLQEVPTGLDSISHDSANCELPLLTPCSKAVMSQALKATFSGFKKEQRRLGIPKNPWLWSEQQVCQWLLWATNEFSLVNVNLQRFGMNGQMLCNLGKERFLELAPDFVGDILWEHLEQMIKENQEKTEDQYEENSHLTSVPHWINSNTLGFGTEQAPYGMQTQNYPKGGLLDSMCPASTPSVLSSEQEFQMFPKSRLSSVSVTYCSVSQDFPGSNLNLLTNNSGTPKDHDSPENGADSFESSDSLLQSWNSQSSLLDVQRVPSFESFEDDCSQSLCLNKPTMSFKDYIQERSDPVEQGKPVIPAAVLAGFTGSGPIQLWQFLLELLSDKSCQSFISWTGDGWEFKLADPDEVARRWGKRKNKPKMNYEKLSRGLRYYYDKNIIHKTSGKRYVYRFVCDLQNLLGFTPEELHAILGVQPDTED
In short: as §1

[14] = target: T9, SPDEF (Homo sapiens, UniProt O95238 1-335); details: protein: recombinant; tags: N-terminal GST; dsDNA, one strand shown
T9 sequence: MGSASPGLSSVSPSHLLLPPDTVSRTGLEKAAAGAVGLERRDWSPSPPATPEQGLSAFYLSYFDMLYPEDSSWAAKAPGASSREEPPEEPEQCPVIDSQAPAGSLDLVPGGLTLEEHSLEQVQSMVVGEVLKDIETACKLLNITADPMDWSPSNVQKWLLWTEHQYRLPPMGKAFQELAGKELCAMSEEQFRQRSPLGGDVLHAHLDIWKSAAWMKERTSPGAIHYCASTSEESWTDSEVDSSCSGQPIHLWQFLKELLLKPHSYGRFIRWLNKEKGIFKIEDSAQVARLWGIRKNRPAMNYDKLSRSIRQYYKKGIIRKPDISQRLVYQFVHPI
In short: as §1

[15] = target: T10, ETV7 (Homo sapiens, UniProt Q9Y603 1-341); details: protein: recombinant; tags: N-terminal GST; dsDNA, one strand shown
T10 sequence: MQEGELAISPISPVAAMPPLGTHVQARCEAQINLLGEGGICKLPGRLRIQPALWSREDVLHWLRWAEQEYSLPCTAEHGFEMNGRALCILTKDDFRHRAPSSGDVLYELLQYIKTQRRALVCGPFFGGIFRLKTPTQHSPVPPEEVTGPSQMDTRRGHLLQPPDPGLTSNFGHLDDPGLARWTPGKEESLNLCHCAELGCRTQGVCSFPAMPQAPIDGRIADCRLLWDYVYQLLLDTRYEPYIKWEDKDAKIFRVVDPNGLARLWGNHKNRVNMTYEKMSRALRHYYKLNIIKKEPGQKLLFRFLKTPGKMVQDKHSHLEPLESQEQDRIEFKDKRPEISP
In short: as §1

[16] = target: T11, ELF5 (Homo sapiens, UniProt Q9UKW6-2 1-255); details: protein: recombinant; tags: N-terminal GST; dsDNA, one strand shown
T11 sequence: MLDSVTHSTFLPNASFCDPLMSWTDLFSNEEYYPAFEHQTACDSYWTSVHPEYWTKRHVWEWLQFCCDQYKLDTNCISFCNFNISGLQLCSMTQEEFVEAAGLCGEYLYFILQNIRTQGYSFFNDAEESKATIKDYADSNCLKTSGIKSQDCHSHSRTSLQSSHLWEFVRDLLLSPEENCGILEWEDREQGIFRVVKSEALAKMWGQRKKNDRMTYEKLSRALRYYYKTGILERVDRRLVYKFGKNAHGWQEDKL
In short: as §1

[17] = target: T12, ETV3 (Homo sapiens, UniProt P41162-2 1-143); details: protein: recombinant; tags: N-terminal GST; dsDNA, one strand shown
T12 sequence: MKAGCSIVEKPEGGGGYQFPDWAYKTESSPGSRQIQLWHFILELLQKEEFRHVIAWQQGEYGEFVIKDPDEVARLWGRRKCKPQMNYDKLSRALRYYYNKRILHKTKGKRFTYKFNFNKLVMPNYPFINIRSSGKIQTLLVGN
In short: as §1

[18] = target: ETV6 (Homo sapiens, UniProt P41212 1-452); details: protein: recombinant; tags: N-terminal GST; dsDNA, one strand shown
In short: as §1

Sequence of HSF1 (Q00613 whole entry): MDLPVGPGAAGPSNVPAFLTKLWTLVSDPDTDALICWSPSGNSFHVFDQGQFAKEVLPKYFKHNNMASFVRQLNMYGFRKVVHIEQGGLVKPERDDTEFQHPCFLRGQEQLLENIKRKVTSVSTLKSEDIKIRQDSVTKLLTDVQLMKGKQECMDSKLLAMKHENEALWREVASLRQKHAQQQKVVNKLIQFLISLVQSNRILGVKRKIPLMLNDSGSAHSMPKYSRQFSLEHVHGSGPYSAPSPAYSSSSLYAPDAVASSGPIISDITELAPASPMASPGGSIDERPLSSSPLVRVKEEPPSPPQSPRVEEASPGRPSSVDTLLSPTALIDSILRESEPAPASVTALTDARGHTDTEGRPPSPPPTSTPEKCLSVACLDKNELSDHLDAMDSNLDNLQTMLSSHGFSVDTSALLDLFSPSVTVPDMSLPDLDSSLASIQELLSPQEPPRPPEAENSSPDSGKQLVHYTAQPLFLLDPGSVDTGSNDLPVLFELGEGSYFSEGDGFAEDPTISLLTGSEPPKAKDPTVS
Sequence of ETV6 (P41212 whole entry): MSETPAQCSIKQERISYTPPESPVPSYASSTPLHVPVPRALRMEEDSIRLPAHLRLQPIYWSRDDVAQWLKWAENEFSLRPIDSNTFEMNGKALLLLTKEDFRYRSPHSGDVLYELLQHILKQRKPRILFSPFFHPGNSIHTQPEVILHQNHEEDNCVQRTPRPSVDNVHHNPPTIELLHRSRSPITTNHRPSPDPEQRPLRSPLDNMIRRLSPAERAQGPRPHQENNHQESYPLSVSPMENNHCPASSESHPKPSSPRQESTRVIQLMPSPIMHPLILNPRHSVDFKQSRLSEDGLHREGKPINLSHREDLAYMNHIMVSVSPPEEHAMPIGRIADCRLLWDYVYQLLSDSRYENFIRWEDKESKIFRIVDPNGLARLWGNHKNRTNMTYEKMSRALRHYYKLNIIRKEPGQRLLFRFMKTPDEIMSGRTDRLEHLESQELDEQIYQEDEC
Sequence of CRX (O43186 whole entry): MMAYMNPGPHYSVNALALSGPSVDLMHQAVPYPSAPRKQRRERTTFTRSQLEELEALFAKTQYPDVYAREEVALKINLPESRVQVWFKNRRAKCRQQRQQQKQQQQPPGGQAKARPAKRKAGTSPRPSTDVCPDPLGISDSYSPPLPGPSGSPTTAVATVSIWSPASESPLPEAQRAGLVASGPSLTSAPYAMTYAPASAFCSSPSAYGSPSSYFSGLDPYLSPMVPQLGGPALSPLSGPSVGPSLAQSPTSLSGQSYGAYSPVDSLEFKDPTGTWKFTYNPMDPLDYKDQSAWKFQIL
Sequence of ETV1 (P50549 whole entry): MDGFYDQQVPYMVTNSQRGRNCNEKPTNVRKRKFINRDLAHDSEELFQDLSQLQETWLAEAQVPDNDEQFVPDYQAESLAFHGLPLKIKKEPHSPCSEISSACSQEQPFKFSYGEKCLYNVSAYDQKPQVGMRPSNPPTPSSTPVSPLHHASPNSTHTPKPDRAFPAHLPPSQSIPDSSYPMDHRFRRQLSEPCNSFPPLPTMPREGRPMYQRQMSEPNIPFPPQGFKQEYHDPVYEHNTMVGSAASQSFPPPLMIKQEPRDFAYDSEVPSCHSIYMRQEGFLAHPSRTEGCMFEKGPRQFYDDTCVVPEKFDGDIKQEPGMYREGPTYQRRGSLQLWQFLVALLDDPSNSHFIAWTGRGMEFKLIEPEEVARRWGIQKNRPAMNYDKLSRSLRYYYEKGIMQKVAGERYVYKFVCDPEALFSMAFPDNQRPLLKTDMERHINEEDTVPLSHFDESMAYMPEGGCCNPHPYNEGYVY
Sequence of ELF4 (Q99607 whole entry): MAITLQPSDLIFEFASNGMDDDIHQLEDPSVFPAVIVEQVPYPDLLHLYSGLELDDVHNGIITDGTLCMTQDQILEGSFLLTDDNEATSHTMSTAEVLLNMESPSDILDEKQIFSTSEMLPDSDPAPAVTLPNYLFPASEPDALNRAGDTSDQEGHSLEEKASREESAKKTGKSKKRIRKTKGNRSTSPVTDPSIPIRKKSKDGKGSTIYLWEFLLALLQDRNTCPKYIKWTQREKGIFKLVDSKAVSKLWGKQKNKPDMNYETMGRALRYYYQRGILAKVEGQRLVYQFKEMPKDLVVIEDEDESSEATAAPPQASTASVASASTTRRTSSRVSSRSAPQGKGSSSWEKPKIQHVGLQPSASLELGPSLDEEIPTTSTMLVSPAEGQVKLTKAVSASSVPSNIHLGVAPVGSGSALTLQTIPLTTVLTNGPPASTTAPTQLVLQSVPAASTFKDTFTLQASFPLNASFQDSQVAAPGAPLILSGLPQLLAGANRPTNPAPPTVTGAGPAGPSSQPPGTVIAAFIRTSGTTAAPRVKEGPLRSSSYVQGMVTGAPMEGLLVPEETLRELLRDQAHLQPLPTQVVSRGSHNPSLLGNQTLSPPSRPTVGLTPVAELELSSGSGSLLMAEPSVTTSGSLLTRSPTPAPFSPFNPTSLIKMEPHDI
Sequence of ETV5 (P41161 whole entry): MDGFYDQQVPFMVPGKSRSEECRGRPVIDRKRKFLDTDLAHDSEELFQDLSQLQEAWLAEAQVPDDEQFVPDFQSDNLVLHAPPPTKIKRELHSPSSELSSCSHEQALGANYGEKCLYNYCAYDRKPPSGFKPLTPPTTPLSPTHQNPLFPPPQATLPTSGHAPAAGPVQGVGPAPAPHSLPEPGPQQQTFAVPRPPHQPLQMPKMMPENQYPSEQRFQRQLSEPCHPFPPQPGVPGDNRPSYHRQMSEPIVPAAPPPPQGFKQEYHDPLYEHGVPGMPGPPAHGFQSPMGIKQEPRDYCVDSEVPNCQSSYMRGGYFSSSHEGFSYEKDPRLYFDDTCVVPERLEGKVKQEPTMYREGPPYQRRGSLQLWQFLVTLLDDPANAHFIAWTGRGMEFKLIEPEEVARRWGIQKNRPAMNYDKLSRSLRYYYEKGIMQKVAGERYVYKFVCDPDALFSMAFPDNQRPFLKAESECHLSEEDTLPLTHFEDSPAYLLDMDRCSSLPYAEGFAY

Sequence: TCCAAC
- binding signal [1]: 1.21 fold enrichment (6-mer frequency, TF over GST control)
- binding signal [2]: 1.14 fold enrichment (6-mer frequency, TF over GST control)
- binding signal [3]: 1.11 fold enrichment (6-mer frequency, TF over GST control)
- binding signal [4]: 1.26 fold enrichment (6-mer frequency, TF over GST control)
- binding signal [5]: 1.24 fold enrichment (6-mer frequency, TF over GST control)
- binding signal [6]: 1.21 fold enrichment (6-mer frequency, TF over GST control)
- binding signal [7]: 1.22 fold enrichment (6-mer frequency, TF over GST control)
- binding signal [8]: 1.23 fold enrichment (6-mer frequency, TF over GST control)
- binding signal [9]: 1.05 fold enrichment (6-mer frequency, TF over GST control)
- binding signal [10]: 1.2 fold enrichment (6-mer frequency, TF over GST control)
- binding signal [11]: 1.2 fold enrichment (6-mer frequency, TF over GST control)
- binding signal [12]: 1.18 fold enrichment (6-mer frequency, TF over GST control)
- binding signal [13]: 1.25 fold enrichment (6-mer frequency, TF over GST control)
- binding signal [14]: 1.28 fold enrichment (6-mer frequency, TF over GST control)
- binding signal [15]: 1.32 fold enrichment (6-mer frequency, TF over GST control)
- binding signal [16]: 1.12 fold enrichment (6-mer frequency, TF over GST control)
- binding signal [17]: 1.2 fold enrichment (6-mer frequency, TF over GST control)
- binding signal [18]: 1.14 fold enrichment (6-mer frequency, TF over GST control)
